{"source": "PubChem BioAssay AID1347417", "about": "(National Center for Advancing Translational Sciences (NCATS), 2020)", "note": "About 5,300 (4.4%) of roughly 120,000 compounds were called active. Another 22% or so got no clear call; they are omitted. The list comes from a sample in which actives are over-represented; it also holds similar structures and randomly drawn compounds. Unmarked numbers belong to inactive results. Calls come from the whole dose curve; as a rule, active = well fitted inhibition curve with a large enough effect; inconclusive = small, poorly fitted or top-dose-only effect; inactive = no such curve, though single readings can be large or run the other way. Potency is the fitted concentration of half-maximal effect.", "data": [{"test": "qHTS Primary assay for Inhibitors of Plasmodium falciparum Dd2 growth in vitro; note: nearly all actives have a fitted effect of over 65% in size;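 for activity, negative = inhibition: plate controls were DMSO vehicle for no effect and reference drug for full effect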", "details": "P. falciparum Dd2 growth, SYBR Green, 72 h; series mostly up to 28.9 µM; activity, negative = inhibition: at the top concentration", "procedure,_shortened": "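Readout: SYBR Green fluorescence, 485 nm excitation, 535 nm emission, after ~16 h lysis at 37C. Before that, Dd2-infected red cells (2.5% hematocrit) grew 72 h with compound, 29 uM top final concentration.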", "values": [{"compound": "COc1cccc(NC(=O)Cn2c(=O)cc(C)c3c(C)nn(-c4cccc(F)c4)c32)c1", "activity, negative = inhibition": "-8.11%"}, {"compound": "O=C(O)CCn1ncc2cc(OC3CCN(C(=O)C4CCCC4)CC3)ccc21", "outcome": "inactive [at 44.1 µM]"}, {"compound": "CCc1nc2c(c(-c3ccc(OC)cc3)n1)CCN(CC1CCCCC1)CC2", "activity, negative = inhibition": "-26.7%"}, {"compound": "CCOc1ccc2c(n1)CCN(C(=O)c1ccccc1C)C2", "outcome": "inactive"}, {"compound": "Cc1noc([C@@H]2CN(Cc3ccc(C)o3)C[C@H]2CO)n1", "activity, negative = inhibition": "-25.5%"}, {"compound": "COc1c(F)cccc1CN1CCOc2cc([S+](=O)([O-])N(C)C)ccc2C1", "outcome": "inactive [at 44.1 µM]"}, {"compound": "CC(C)CCN(C(=O)Nc1ccc(Cl)c(Cl)c1)C(C)c1cccs1", "note": "(stereo not drawn)", "Potency": "10 µM (active)"}, {"compound": "COCC1CN(C(C)=O)CC12CCN(C(=O)NCc1cccc(OC)c1)CC2", "note": "(stereo not drawn)", "activity, negative = inhibition": "10.7%"}, {"compound": "COC(=O)c1ccc(NC(=O)c2cnn(-c3ccc(Cl)cc3)c2C2CCN(C(=O)OC(C)(C)C)CC2)cc1", "Potency": "7.94 µM (active)"}, {"compound": "COC[C@@H]1CN(C(=O)c2cc(C)oc2C)C[C@H]1c1nc(C2CC2)no1", "activity, negative = inhibition": "-24.6%"}, {"compound": "COCc1nnc(NC(=O)C2c3ccccc3C(=O)N(C3CCCC3)C23CCCC3)s1", "note": "(stereo not drawn)", "Potency": "7.94 µM (active)"}, {"compound": "COc1cc(=O)n2c(c1C(=O)Nc1cccc(Br)c1)CCCC2", "activity, negative = inhibition": "27.2%"}, {"compound": "Cc1ccc(NC2=C(c3ccc(C(F)(F)F)cc3)C(=O)c3ccccc32)cc1F", "Potency": "0.178 µM (active)"}, {"compound": "c1ccc(-c2nnc(CN3CCN(c4cnccn4)CC3)o2)cc1", "activity, negative = inhibition": "-2.37%"}, {"compound": "O=C(NCCCN1CCOCC1)C1CCN(C(=O)N2CC3CC(C2)[C@H]2CCCC(=O)N2C3)CC1", "note": "(stereo partly drawn)", "activity, negative = inhibition": "-15.4%"}, {"compound": "Cc1nnc2n1CCC(NC(=O)c1cc(CN3CCOCC3)on1)CC2", "note": "(stereo not drawn)", "activity, negative = inhibition": "60%"}, {"compound": "CC(C)(C)CC(=O)N1CC[C@@H](CC(=O)O)[C@@H](CCN2CCN(c3ccc(F)cc3)CC2)C1", "outcome": "inactive"}, {"compound": "CCNC(=O)[C@@H]1C[C@H](N)CN1C(=O)[C@@H](C)c1ccc2cc(OC)ccc2c1", "activity, negative = inhibition": "-4.1%"}, {"compound": "COc1ccc(-n2nc(C)c([C@H]3C=C[C@@H](OC(=O)Nc4cccc(F)c4)C3)c2C)cc1", "Potency": "10 µM (active)"}, {"compound": "COc1ccc(C(=O)N2CCCC3(C2)C(=NC2CCCC2)NC(=O)N3c2cc(F)cc(F)c2)cc1", "note": "(stereo not drawn)", "outcome": "inactive"}, {"compound": "COc1ccc(N2CCN(C(=O)c3ccc4c(Cl)c5c(nc4c3)CCCC5)CC2)cc1", "activity, negative = inhibition": "13.6%"}, {"compound": "Cc1cc(Cn2cc3c4c(cccc42)[C@H](CC(C)C)N[C@H](C(=O)N2CCCCCC2)C3)no1", "activity, negative = inhibition": "-18.5%"}, {"compound": "Cc1noc(C)c1-c1cc(-c2cncnc2)cn2cncc12", "activity, negative = inhibition": "-3.21% [at 44.1 µM]"}, {"compound": "CCC(C(=O)Nc1ccc2c(c1)CN(Cc1cc(F)cc(F)c1)C(=O)CO2)c1ccccc1", "note": "(stereo not drawn)", "Potency": "6.31 µM (active)"}, {"compound": "CC(C)CN=C1S[C@H]2[C@H]([C@@H](O)[C@H](O)C[C@@H]2C(N)=O)N1Cc1ccc(F)cc1", "activity, negative = inhibition": "4.29% [at 44.1 µM]"}, {"compound": "COc1ccc(CNC(=O)c2ccc3c(O)c(S(=O)(=O)c4ccccc4)c(=O)[nH]c3c2)cc1", "activity, negative = inhibition": "-18.4%"}, {"compound": "Cc1cccc(C(=O)N2C[C@@H](Oc3cccnc3)C[C@H]2C(=O)N2CCCC2)c1", "activity, negative = inhibition": "-18.1%"}, {"compound": "Cc1nn(Cc2ccccc2)c(C)c1[C@@H]1C=C[C@@H](NC(=O)NC2CCCCC2)C1", "outcome": "inactive [at 44.1 µM]"}, {"compound": "COC(=O)C1=C(C)N=C2SC=C(CC(=O)NCCC(C)C)N2C1c1ccccc1Cl", "note": "(stereo not drawn)", "activity, negative = inhibition": "-0.875%"}, {"compound": "COc1ccc2c(c1)c(=O)c(C(=O)c1ccccc1)cn2CC(=O)Nc1ccc2c(c1)OCCO2", "outcome": "inactive"}, {"compound": "O=C(NCCC1CCN(C(=O)Nc2ccccc2F)CC1)c1ccccc1", "activity, negative = inhibition": "-16.1%"}, {"compound": "CCCN1CCN(C(=O)CC2CCCN(c3cnn(CCOC)c(=O)c3)C2)CC1", "note": "(stereo not drawn)", "activity, negative = inhibition": "53.5%"}, {"compound": "CCn1c(=O)c2cc(C(=O)NCCc3ccc(Cl)cc3)sc2c2ccccc21", "activity, negative = inhibition": "5.17%"}, {"compound": "O=C(c1ccccn1)N1C[C@@H]2OCC(=O)N(CC3CC3)[C@@H]2C1", "activity, negative = inhibition": "0.941% [at 44.1 µM]"}, {"compound": "NC(=O)CCNC(=O)C1=C[C@@H](NC(=O)CC2(CC(=O)O)CCCC2)[C@@H](O)[C@H](O)C1", "activity, negative = inhibition": "1.07% [at 44.1 µM]"}, {"compound": "O=C(NCc1ccco1)[C@@H]1Cc2nc[nH]c2CN1CCCc1ccccc1", "Potency": "7.94 µM (active)"}, {"compound": "COc1ccc(CCNC(=O)c2ccc(-n3c(C)cc4c3CCCC4)cc2)cc1OC", "Potency": "11.2 µM (active)"}, {"compound": "CCCNC(=O)[C@@H]1Cc2cn(Cc3cc(C)on3)c3cccc(c23)[C@H](CC(C)C)N1", "activity, negative = inhibition": "-0.167% [at 44.1 µM]"}, {"compound": "Cc1noc2c(NC3CCCCC3)cc(-c3ccsc3)nc12", "outcome": "inactive [at 44.1 µM]"}, {"compound": "Cc1cc(C)n(-c2cccc(CN(C)Cc3nc(-c4ccccn4)no3)c2)n1", "activity, negative = inhibition": "-4.1%"}, {"compound": "CCn1nccc1C(=O)N1CCCC(c2nc(-c3cccnc3)no2)CCNC(=O)CC1", "note": "(stereo not drawn)", "activity, negative = inhibition": "6.57%"}, {"compound": "CCOC(=O)N1CCC(N2CCN(c3cc(C(C)C)nc(C)n3)CC2)CC1", "activity, negative = inhibition": "-26.4%"}, {"compound": "O=C1CC(c2noc(-c3ccc(F)c(Cl)c3)n2)CN1c1ccc(F)cc1", "note": "(stereo not drawn)", "outcome": "inactive"}, {"compound": "O=C1CC(c2ccccc2)N(Cc2cn[nH]c2-c2ccc(F)cc2)CCCCCN1", "note": "(stereo not drawn)", "Potency": "8.91 µM (active)"}, {"compound": "COC(=O)C1=C(C)N=C2SC=C(CC(=O)NCc3ccccc3F)N2C1c1ccccc1Cl", "note": "(stereo not drawn)", "Potency": "11.2 µM (active)"}, {"compound": "CC(=O)NCC(=O)N1Cc2ccccc2CC2(CCCN2Cc2cccnc2)C1", "note": "(stereo not drawn)", "activity, negative = inhibition": "21.7%"}, {"compound": "Cc1cccc(-n2ncc(C(=O)N3CCc4ccccc4C3)c2C2CCN(C(=O)OC(C)(C)C)CC2)c1", "outcome": "inactive"}, {"compound": "N#Cc1cccc(C(=O)NC2CCN(c3cc(-c4ccc(Cl)cc4)[nH]n3)C2)c1", "note": "(stereo not drawn)", "activity, negative = inhibition": "-18.8%"}]}]}
